Results as given in PubChem BioAssay (NCATS).
Results filed as inconclusive are left out. Activity calls are given as the source filed them. Calls follow the shape of the dose curve; as a rule, active = well fitted inhibition curve with a large enough effect; inconclusive = small, poorly fitted or top-dose-only effect; inactive = flat fitted curve, though single readings scatter.

Tested on: Zika virus NS2B-NS3 protease
Experiment: Primary screen GU AMC qHTS for Zika virus inhibitors (AID 1347154); also: nearly all actives have a fitted effect of over 70% in size;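 as to activity change, negative = inhibition: 0% = no-inhibitor control and -100% = no-enzyme control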
Settings: Zika NS2B-NS3 unlinked protease, AMC fluorogenic substrate; series mostly up to 54.1 µM; activity change, negative = inhibition: at the top concentration
Method in brief: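 Unlinked Zika NS2B hydrophilic domain/NS3 protease domain noncovalent complex (25 nM final) in 10 mM Tris-HCl pH 8.0, 0.01% Tween 20, with AMC peptide substrate. Fluorescence (ex 340, em 450 nm) change over 15 min, room temperature; percent inhibition fitted to 4-parameter Hill equation.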
Potency is read from the fitted curve at half-maximal effect.

Row | SMILES | Potency | activity change, negative = inhibition
1 | CCCC(=O)c1cc(O)c(O)cc1O | 5.62 µM (active) | 
2 | CN1CCN(N)CC1 |  | -2.04% (inactive)
3 | COCCOCC(OC)OC |  | -6.39% (inactive)
4 | Nc1cc(C(F)(F)F)ccc1S |  | -3.14% (inactive)
5 | C=CCOc1cc(Cl)ccc1C(=O)NCCN(CC)CC |  | -5.15% (inactive)
6 | O=c1[nH]c2ccccc2c(=O)n1CCCl |  | -2.79% (inactive)
7 | CC(=O)N(CC(=O)N(C)C)c1ccccc1 |  | 0.227% (inactive)
8 | OCCc1ccccc1 |  | 3.36% (inactive)
9 | NCC(=O)O | inactive | 
10 | Cc1cc2nc3ccc(=[N+](C)C)cc-3sc2cc1N |  | -1.32% (inactive)
11 | OCCCc1ccccc1 |  | -0.564% (inactive)
12 | CO/N=C(/C(=O)N[C@@H]1C(=O)N2C(C(=O)OCOC(=O)C(C)(C)C)=C(C)CS[C@H]12)c1csc(N)n1 |  | -1.29% (inactive)
13 | CCN(CC)CC(=O)Oc1ccc(NC(C)=O)cc1 |  | 2.57% (inactive)
14 | CCc1cccc2c(CCO)c[nH]c12 |  | 2.38% (inactive)
15 | OC1(c2ccccc2)CCNCC1 |  | 1.76% (inactive)
16 | CC1(C)O[C@@H]2C[C@H]3[C@@H]4CCC5=CC(=O)C=C[C@]5(C)[C@@]4(F)[C@@H](O)C[C@]3(C)[C@]2(C(=O)CO)O1 |  | 2.36% (inactive)
17 | C[C@H]1C[C@H](O)c2ccsc2S1(=O)=O |  | -1.01% (inactive)
18 | CC(=O)OC/C=C(C)/C=C/C=C(C)/C=C/C1=C(C)CCCC1(C)C | inactive | 
19 | O=C1OC2(c3ccccc31)c1cc(I)c(O)c(I)c1Oc1c2cc(I)c(O)c1I | 16.1 µM (active) | 
20 | O=C(CCOCCOCCOCCOCCC(=O)Nc1c(I)cc(I)c(C(=O)O)c1I)Nc1c(I)cc(I)c(C(=O)O)c1I |  | -6.27% (inactive)
21 | CN(C(=O)C(Cl)Cl)c1ccc(OC(=O)c2ccco2)cc1 |  | -3.07% (inactive)
22 | CCOC(=O)OCC/C(SC(=O)OCC)=C(\C)N(C=O)Cc1cnc(C)nc1N |  | -3.4% (inactive)
